# Screens: PubChem, National Center for Advancing Translational Sciences (NCATS)
# The list is not random: actives were taken first. Their share in the collection is about 4.7%.
# GALC G270D act: enhancers of human galactocerebrosidase G270D mutant activity in cells; P54803; AID 1159614; 145M-Twi-hGALC-G270D cells (Twitcher mouse brain line with human GALC G270D), HMU-beta-Gal fluorescence, 48 h; hit rate 0.1% among 45,000; Potency, µM (series often up to 57.5 µM), usual class: activators; further: potency means the concentration at half of the fitted maximal effect; 0% is about no effect; nearly all actives have a fitted effect of over 65% in size
#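 Live 145M-Twi cells (Twitcher mouse brain-derived, GALC-null) stably expressing human GALC-G270D, with a wild-type GALC line, were compound-treated. Residual GALC activity was then read as fluorescence from 0.1 mM final HMU-β-gal at pH 5.2; higher signal means activation.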
# HTT prom inh: inhibits huntingtin promoter activity; HEK293 HTT promoter firefly luciferase reporter, 24 h; Potency, µM (series often up to 57.5 µM), without a hit: at the top dose activity change, negative = inhibition, hits mostly inhibitors; hit rate 0.93% among 48,000; AID 1508623; further: potency means the concentration at half of the fitted maximal effect; nearly all actives have a fitted effect of over 50% in size
#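 HEK293 luciferase promoter-reporter cells (2,500/well) plated 24 h, then compounds added at up to 57.5 uM final for 24 h at 37 °C. Firefly luminescence by Dual-Glo, normalized to vehicle (0%) and zero RLU (-100%).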
# DRV1 agonist: agonists of human resolvin D1 receptor DRV1 (GPR32) | O75388 | hit rate 2.5% among 48,000 | CHO-K1 GPR32 beta-arrestin PathHunter luminescence, 90 min; zero percent set by DMSO-only wells | activation, % at 76.9 µM | AID 1346428;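 active means activation of at least 60% and not above a set upper limit, about 1 call in 100 departs from these limits; inconclusive means activation of 40% to 60%, or above that upper limit; inactive means activation under 40%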; further: 0% is about no effect
#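 Engineered CHO-K1 line co-expressing GPR32-ProLink and EA-beta-arrestin. Compound treatment lasted 90 min at 37 °C. Luminescence was recorded after 1 h with substrate at ambient temperature, relative to DMSO basal wells.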
# HTT-AS promoter: activators of huntingtin-antisense promoter activity. HEK293 HTT-AS promoter firefly luciferase reporter, 24 h; response scale: percent change from vehicle, -100% = no light. Potency, µM (titrated, usually from 57.5 µM), inactives show at the top dose activity change, positive = activation, most hits filed as activators. hit rate 0.24% among 48,000. AID 1508624; further: potency means the concentration at half of the fitted maximal effect; nearly all actives have a fitted effect of over 55% in size
#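 HEK293 Fluc reporter, 2,500 cells/well, 24 h pre-culture; cpds up to 57.5 uM final, 24 h 37 degrees C; Dual-Glo, 10 min RT; normalized vehicle = 0%, zero RLU = -100%.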
# NTMT1 inh: inhibitors of human N-terminal methyltransferase NTMT1. Q9BV86. NTMT1 MTase-Glo SAH luminescence, purified enzyme. Potency, µM (top dose mostly 114 µM), inactives show top-dose activity change, negative = inhibition, usual class: inhibitors. hit rate 2.5% among 59,000;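 further: potency means the concentration at half of the fitted maximal effect; plate controls were DMSO vehicle for no effect and no enzyme for full effect; nearly all actives have a fitted effect of over 65% in size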
# FH mod: Identification of activators of human fumarate hydratase by quantitative high-throughput screening; Fumarate hydratase, mitochondrial (Homo sapiens), P07954; FH coupled MDH/diaphorase resazurin fluorescence, 15 min; Potency, µM (top dose mostly 79.9 µM), for the others: at the top dose activity change, negative = inhibition, most hits filed as inhibitors; hit rate 0.22% among 54,000; AID 1347055, 2019; further: potency means the concentration at half of the fitted maximal effect; on the % scale 0 is the no-effect control and ±100 the full control effect; the screen sought activators but most active calls are inhibition curves; nearly all actives have a fitted effect of over 45% in size
# Target sequence (P07954 whole entry, looked up): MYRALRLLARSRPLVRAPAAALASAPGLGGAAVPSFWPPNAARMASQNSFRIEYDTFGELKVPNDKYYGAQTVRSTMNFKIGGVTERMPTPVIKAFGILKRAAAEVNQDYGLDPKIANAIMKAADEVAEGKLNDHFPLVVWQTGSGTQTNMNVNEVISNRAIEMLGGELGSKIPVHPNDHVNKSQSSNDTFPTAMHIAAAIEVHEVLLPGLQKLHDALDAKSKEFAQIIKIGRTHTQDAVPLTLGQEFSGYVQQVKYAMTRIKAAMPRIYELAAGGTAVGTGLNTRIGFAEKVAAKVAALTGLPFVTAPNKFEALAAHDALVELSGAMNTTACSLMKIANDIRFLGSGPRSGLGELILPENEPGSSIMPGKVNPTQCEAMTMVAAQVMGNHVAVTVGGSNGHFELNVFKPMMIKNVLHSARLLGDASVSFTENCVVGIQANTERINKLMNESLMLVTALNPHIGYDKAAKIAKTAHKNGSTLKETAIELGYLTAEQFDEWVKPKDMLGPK
# An asterisk follows results filed as active; i = inactive; ? = inconclusive; . = not tested or not shown; ! = not active in a repeat; [ ] = another dose, or the depositor's remark. Unless noted, the call rests on the fitted dose curve; in most records, active means well fitted curve in the direction sought with a large enough effect; inconclusive means small, poorly fitted or top-dose-only effect, or another doubt; inactive means no such curve, though single readings can be large; an effect the other way counts as inactive or inconclusive.
SMILES,GALC G270D act,HTT prom inh,DRV1 agonist,HTT-AS promoter,NTMT1 inh,FH mod
Cc1cc(N[S+](=O)([O-])c2ccc(NC(=O)Cc3ccc(C(F)(F)F)c(F)c3)cc2)no1,.,.,.,.,7.5%,.
C/C=C(/C)C(=O)OC1CC(C)(C)CC2C3=CCC4C5(C)CCC(OC6OC(C)C(OC7OC(C(=O)O)C(O)C(OC8OC(CO)C(O)C(O)C8OC8OC(CO)C(O)C(O)C8O)C7O)C(O)C6O)C(C)(C)C5CCC4(C)C3(C)C(OC(=O)/C=C/C=C/C=C/CCC)C(OC(C)=O)C12CO (stereo not given),.,.,.,.,?,1.0%[13.5 µM]
Cc1ccc(-n2ncc3c(NC(C)c4ccccc4)ncnc32)cc1 (stereo not given),i,-11.2%,?,11.0%,0.3%,-14.2%
COc1ccc(NC(=O)c2nnn(CC(=O)Nc3ccc(C)c(C)c3)c2N)cc1OC,i,?,91.0*,-40.1%,-16.4%,-18.2%
CC(=O)Nc1nc(-c2ccc3c(c2)CCN3C(=O)c2ccccc2C)c(C)s1,.,.,.,.,-5.4%,.
CCOc1ccc(NC(=O)Cn2c(=O)cc(C)c3c(C)nn(C)c32)cc1,i,-24.1%,18.4,-14.1%,-0.1%,-2.1%
CCOc1ccc(NC(=O)Nc2cc3c(cc2N2CCCCC2)n(C)c(=O)n3C)cc1,i,?,107.0*,-37.3%,?,-15.1%
COc1cccc(-n2cc(C(=O)Nc3ccccc3C(N)=O)c3ccccc3c2=O)c1,i,-2.9%,-11.4,-20.2%,89.1µM*,7.9%
O=c1cc(-c2ccccc2)oc2cc(O)c(O)c(O)c12,.,21.6%,.,?,28.2µM*!,?
CC1=C(C(=O)OC2CCCC2)C(c2ccccc2Cl)CC(=O)N1 (stereo not given),i,?,-21.3,-31.9%,?,-4.8%
O=C(Cc1ccccc1)Nc1cccc(-c2cn3cccnc3n2)c1,i,53.4%,16.7,11.2µM*,-2.5%,-1.4%
C=C1C2=CC(O)C(C)C1(C)CC/C(C)=C/CCC1(C)OC1C2=O (stereo not given),.,.,.,.,2.3%[29.8 µM],4.9%[53.3 µM]
CCc1ccc(C(=O)c2cn(CC(=O)Nc3cc(F)ccc3F)c3nc(C)ccc3c2=O)cc1,3.98µM*,6.2%,27.7,-7.1%,-0.2%,-17.5%
COc1ccccc1N1CCN(S(=O)(=O)c2ccc(-c3ccno3)cc2OC)CC1,i,-19.8%,-6.9,-33.2%,89.1µM*,-12.6%
COC(=O)c1c(NC(=O)COc2c(C)cccc2C)sc2c1CCCC2,i,?,5.9,-29.9%,1.1%,-8.6%
Cc1ccc(NC(=O)n2ncc3c(C)cccc32)c(C)c1,?,55.6%,-18.9,7.08µM*,-6.5%,-2.7%
Cc1cccc(NC(=O)c2c(NC(=O)c3ccccc3)sc3c2CCCC3)c1,i,-1.1%,-3.1,-10.8%,44.7µM*,-12.1%
Cc1cc(C)cc(NC(=O)N2CCN3CCCCC3C2)c1 (stereo not given),i,11.6%,-3.9,0.2%,-6.7%,0.8%
O=C(c1ccc(F)cc1)C1CCN(CCn2c(=O)[nH]c3ccccc3c2=O)CC1,i,-3.3%,82.3*!,-8.0%,?,2.7%
CCCc1cc(=O)[nH]c(Nc2cccc(Cl)c2Cl)n1,.,.,87.2*,.,.,.
Cc1ccc(Cn2cc(C(=O)c3ccc(C)cc3)c(=O)c3ccc(C)nc32)cc1,i,-10.4%,-0.3,3.9%,?,-21.6%
CCOC(=O)c1ccccc1NC(=O)COC(=O)CC(C)(C)CC1=NS(=O)(=O)c2ccccc2N1,i,?,84.4*,-52.9%,-17.8%,-33.6%
C[C@]12C=C[C@@]3(CCC4[C@](C)(CO)CCC[C@@]4(C)C3CC1)C2 (stereo not given in full),.,.,.,.,3.6%[57.5 µM],-12.7%
C[C@@H]1C(=O)O[C@H]2[C@@H](O)C34[C@H]5C[C@@H](C(C)(C)C)C36[C@@H](OC(=O)[C@@H]6O)O[C@@]4(C(=O)O5)[C@@]12O (stereo not given in full),.,.,.,.,-4.0%[57.5 µM],0.7%
CC[C@@H]1C(=O)N(C)c2cnc(Nc3ccc(C(=O)NC4CCC(N5CCN(CC6CC6)CC5)CC4)cc3OC)nc2N1C(C)C (stereo not given in full),.,-2.8%,.,?,25.1µM*!,2.9%
CCOC(=O)C1CCCN(C(=O)Cn2c(=O)cc(C)c3c(C)nn(C)c32)C1 (stereo not given),i,?,81.0*,-24.8%,-5.6%,0.1%
C[C@@H]1O[C@@H](O[C@H]2[C@@H]3C=CO[C@@H](O[C@@H]4O[C@H](CO)[C@@H](O)[C@H](O)[C@H]4O)[C@@H]3[C@@]3(CO)O[C@@H]23)[C@H](O)[C@H](O)[C@H]1OC(=O)/C=C/c1ccc(O)cc1,.,.,.,.,2.8%[12.6 µM],5.2%[20.6 µM]
